# Laboratory results published in PubChem BioAssay (NCI).
# Compounds without any hit were thinned out: in the full panel of roughly 83,000, 20% have a hit.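 Values shown are percent growth following 48 h exposure of cells in 96-well plates to a single concentration of compound; below 10 was considered active.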 A number with no mark means an inactive call. Active and inactive are the calls of the source.
# Assays:
# Assay in all cases: NCI-60 one-dose screen, 48 h (100 = growth as untreated, 0 = no growth, -100 = all killed)
# Details in all cases: 10 µM unless noted
# [1] = tested on: HCT-15 colon
# [2] = tested on: HT29 colon
# [3] = tested on: SNB-75 CNS
# [4] = tested on: SNB-19 CNS
# [5] = tested on: U251 CNS
# [6] = tested on: PC-3 prostate
# [7] = tested on: UACC-62 melanoma
# [8] = tested on: LOX IMVI melanoma
# [9] = tested on: SK-MEL-28 melanoma
# [10] = tested on: SK-MEL-5 melanoma
SMILES,growth [1],growth [2],growth [3],growth [4],growth [5],growth [6],growth [7],growth [8],growth [9],growth [10]
Clc1ccc2c(c1)C[C@H]1C[C@@H](c3cccs3)N2O1,97.2%,111%,101%,114%,93.7%,91.6%,105%,93.2%,110%,
O=C(N/N=C/c1ccc(OC(F)F)c(OC2CCCC2)c1)c1cnn2c1NC(c1ccccc1)C2 (stereo unspecified),51.1%,81.7%,57.6%,79.9%,82.1%,61.7%,71.2%,68.1%,88.7%,
COc1cc2nc(N3CCC[C@H](NC4=CC(=O)c5ccccc5C4=O)C3)nc(N)c2cc1OC,-63.5% (active),-69.1% (active),-83.5% (active),-74.7% (active),-90.2% (active),54.5%,-87.9% (active),-82.9% (active),-85.2% (active),
COc1cc(NC(=O)COc2ccccc2)c(C(N)=O)cc1OC,30.1%,1.53% (active),17.9%,56%,17.8%,30.7%,51.9%,59.1%,70.1%,
N#Cc1c(-c2cccc(F)c2)cc(-c2ccc(Br)s2)[nH]c1=O,27.2%,118%,61.2%,78.4%,56.2%,78.2%,57.9%,61.7%,71.3%,
Cn1c2ccccc2c2nn(C(=O)c3ccccc3)c(=O)nc21,101%,105%,105%,99%,112%,92.4%,105%,99.3%,,
CN1CCc2c(Sc3ccc(C(=O)NO)cc3)c3ccccc3n2C1,75.6%,48.9%,25.8%,53.4%,23.8%,20.8%,38.9%,11.6%,14.7%,
O=C1C=CC(=O)N1CCCCCCCCCCN1C(=O)C=CC1=O,92.4%,63.2%,95.7%,108%,76.9%,82.2%,102%,42.9%,97%,
Cc1ccc(C(=O)Nc2ccccc2N)cc1,88%,79.4%,82.8%,81.9%,74.8%,70.9%,52.1%,89.5%,,
C[C@@H](Oc1cc(-c2cnn(C3CC4(CCNCC4)C3)c2)cnc1N)c1c(F)ccc(Cl)c1Cl,1.76% (active),-56.6% (active),-3.45% (active),61.6%,12.1%,6.2% (active),-88.1% (active),-85.8% (active),-83.4% (active),
C[C@@H](Oc1cc(-c2cnn(C3CC4(CNC4)C3)c2)cnc1N)c1c(Cl)ccc(F)c1Cl,35.4%,-11.9% (active),25.1%,96.7%,61.8%,24.7%,53%,11.5%,58.9%,
COc1cc(Cn2cc(F)c(=O)[nH]c2=O)cc(OC)c1,103% [50 µM],110% [50 µM],91.2% [50 µM],101% [50 µM],106% [50 µM],101% [50 µM],,86.2% [50 µM],109% [50 µM],103% [50 µM]
COc1cccc(C2CC(=O)Nc3cc4c(cc32)OCO4)c1OC (stereo unspecified),89.4%,90.6%,76.3%,101%,85.6%,94.2%,96.1%,96.5%,111%,
C=CC(=O)N1CC2(CC(n3nc(-c4ccc(Oc5ccccc5)cc4)c4c(N)ncnc43)C2)C1,29.2%,31.7%,-13.6% (active),36.6%,21%,51.3%,7.95% (active),-17.8% (active),29%,
CN1CCC(OC2c3ccccc3CCc3ccccc32)CC1,98.8%,90.1%,65.7%,99.2%,92.5%,78.3%,98.4%,91.1%,94.2%,
COc1cc(C(=O)N(C(C)C)C2CCCCC2)cc(OC)c1OC,103%,99.2%,87.6%,97.9%,102%,89.8%,96.5%,94.6%,105%,
COc1cc(-c2nc(Nc3nc4ccccc4[nH]3)nc(N)c2C#N)cc(OC)c1OC,59.1%,32%,29.2%,69.2%,56.8%,44.7%,44.5%,69.5%,,
Cc1ccc2c(c1)c(Sc1ccc(C(=O)NO)cc1)c1n2CN(C)CC1,58.7%,25.6%,17.8%,31%,2.16% (active),-3.93% (active),-1.71% (active),-33.1% (active),7.31% (active),
N#CC1=C(N)Oc2cc(N)ccc2C1c1ccc(F)cc1 (stereo unspecified),46.9%,46.4%,67.2%,81.1%,83.4%,90.8%,74.7%,78.1%,84.8%,
CCN(CC)c1ccc2c(c1)OS(=O)(=O)N=C2,102%,111%,87.9%,101%,99.3%,100%,,89.2%,105%,
COc1ccccc1/C=C/C(=O)/C=C/c1ccccc1O,-17.7% (active),-41.8% (active),31.3%,31.8%,-78.9% (active),,,-67.7% (active),-86.9% (active),63.7%
CSc1nnc(-c2sc3nnc(-c4ccccc4)c(-c4ccccc4)c3c2O)o1,54.6%,107%,78.4%,66.4%,62.9%,,58.9%,,85.5%,83.5%
CN1CCn2c(c(Sc3ccc(C(=O)NO)cc3)c3ccccc32)C1=O,14.6%,44.3%,-17.2% (active),-26.4% (active),-60.5% (active),-35.2% (active),-61.4% (active),-44.2% (active),-33.4% (active),
O=c1oc2ccccc2cc1-c1csc(N/N=C/c2cc3ccccc3nc2Cl)n1,101%,100%,96.7%,96.1%,97.2%,95%,91.8%,101%,102%,
COc1cc(C2=NN(c3ccc(S(N)(=O)=O)cc3)C(c3ccc(Cl)cc3)C2)cc(OC)c1OC (stereo unspecified),43.1%,32.1%,41.5%,56.5%,23.9%,,,42.5%,44.3%,27.5%
COc1ccc(C(=O)COc2cccc(/C=C3\CSc4ccc(C)cc4C3=O)c2)cc1,84.8%,101%,95%,97%,97%,,75.2%,74.2%,120%,88.2%
Cc1ccc(S(=O)(=O)N(c2ccc(Cl)cc2)c2ccc(Br)cc2C(=O)O)cc1,100%,107%,97.2%,99.9%,95.8%,96.7%,105%,,119%,
CCCN(CCC)c1ccc(/C=C/c2ccc3cc(OCC)ccc3n2)cc1,78.6%,66.7%,98.6%,90%,74.9%,,86.6%,97.6%,64.8%,78.3%
Cc1nc2cc(Nc3nc(NCCN)nc(Nc4ccc(F)cc4)n3)ccc2n1Cc1ccccc1,100%,35.1%,84.2%,91.6%,77.4%,,,58.2%,107%,86.6%
CCCCCn1c(=N)n(CC(O)COc2cccc(C)c2)c2ccccc21 (stereo unspecified),11.1%,72.7%,2.13% (active),20%,1.64% (active),7.46% (active),25.7%,13.7%,31.2%,
